# Measured values reported in paper PMC5540273 (PLoS ONE, 2017).
# How the values were obtained:
# Conditions in all cases: concentration: 1 μM, replicates: in singlicate; n = 1
# STK36 = tested on: STK36
# STK39 = tested on: STK39
# SYK = tested on: SYK
# SgK110 = tested on: SgK110
# TAK1 = tested on: T1, TAK1
# T1 construct: gene MAP3K7
# TAOK1 = tested on: TAOK1
# TAOK2 = tested on: TAOK2
# TAOK3 = tested on: TAOK3
# TBK1 = tested on: TBK1
# TEC = tested on: TEC
# TESK1 = tested on: TESK1
# TGFBR1 = tested on: TGFBR1
# TGFBR2 = tested on: TGFBR2
# TIE1 = tested on: TIE1
# TIE2 = tested on: T2, TIE2
# T2 construct: gene TEK
# TLK1 = tested on: TLK1
# TLK2 = tested on: TLK2
# TNIK = tested on: TNIK
# TNK1 = tested on: TNK1
# TNK2 = tested on: TNK2
# 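Note: KINOMEscan kinase panel screen.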
Structure (SMILES),%Inh (STK36) [%],%Inh (STK39) [%],%Inh (SYK) [%],%Inh (SgK110) [%],%Inh (TAK1) [%],%Inh (TAOK1) [%],%Inh (TAOK2) [%],%Inh (TAOK3) [%],%Inh (TBK1) [%],%Inh (TEC) [%],%Inh (TESK1) [%],%Inh (TGFBR1) [%],%Inh (TGFBR2) [%],%Inh (TIE1) [%],%Inh (TIE2) [%],%Inh (TLK1) [%],%Inh (TLK2) [%],%Inh (TNIK) [%],%Inh (TNK1) [%],%Inh (TNK2) [%]
Cn1cc(-c2ccc3c(c2)CCN3C(=O)Cc2cccc(F)c2)c2c(N)ncnc21 [GSK2603358],0,12,18,0,30,0,0,0,19,8,39,0,0,89,48,0,0,0,0,3
Cc1cccc(Nc2nc(N[C@H]3CCNC3)ncc2C(N)=O)c1.Cl [GSK2197149],10,9,81,0,90,39,0,5,18,0,23,0,0,0,0,20,0,78,47,6
CN1CCN(Cc2cccc(-c3ccc4c(Nc5ccc(Oc6ccccc6)cc5)ccnc4c3)c2)CC1 [GW578342],0,6,0,6,13,0,0,0,16,70,2,0,0,10,0,78,0,98.8,70,7
COCCOCCOc1cc2ncc3c4ccc(C#N)cc4[nH]c3c2cc1OC,22,0,5,0,88,0,12,0,89,0,18,0,0,0,0,0,0,87,0,9
Cc1cccc(NC(=O)Nc2ccc(Oc3ncnc4ccn(C)c34)cc2)c1,0,0,0,0,0,0,20,0,6,0,0,0,0,59,2,0,0,8,0,5
c1ccc(-c2cnc3nccnn23)cc1 [AH20685],0,0,26,0,0,0,0,0,0,0,0,0,0,0,0,0,0,0,9,0
O=C(Nc1cccc(-c2nn3ccccc3c2-c2ccnc(Nc3cccc(C(F)(F)F)c3)n2)c1)c1c(F)cccc1F [GSK292658],97.8,0,37,68,0,27,3,30,8,83,0,6,0,31,0,0,0,0,75,22
COc1ccc(-c2coc3ccc(-c4nnc(SCc5ccc(OC)c(C(F)(F)F)c5)o4)cc23)cc1,29,0,0,4,0,0,0,0,11,18,0,6,25,0,0,17,0,3,9,8
Clc1ccc(-c2nn3ncccc3c2-c2ccnc(Nc3ccc4c(c3)OCCO4)n2)cc1 [GW829116],79,0,0,11,0,0,19,0,19,0,11,46,23,24,0,0,0,31,46,0
Nc1ncc(-c2ccc3nccc(-c4ccncc4)c3c2)cc1S(=O)(=O)N1CCOCC1 [GSK1627798],0,0,12,0,0,0,0,0,10,9,2,0,5,3,0,0,0,0,0,11
O=c1[nH]cc(-c2ccc(N3CCOCC3)cc2)c2sc(-c3cn[nH]c3)cc12 [GSK2276055],0,3,0,0,53,68,5,21,25,0,55,0,0,0,0,25,19,10,0,0
Cn1cc(-c2ccc3c(c2)CCN3C(=O)Cc2cccc(Cl)c2)c2c(N)ncnc21 [GSK2606590],0,9,38,0,42,0,0,0,27,4,52,0,0,92.3,45,0,0,7,11,0
Nc1ncc(-c2cccnc2)c2scc(-c3ccc4c(c3)CCN4C(=O)Cc3ccccc3)c12 [GSK683281],87,4,34,1,7,0,4,0,14,17,33,0,0,92.5,57,0,0,55,19,59
COc1cccc(NC(=O)NC2CCN(c3ccnc(Nc4cc(OC)c(OC)c(OC)c4)n3)C2)c1 (stereo not shown) [GSK1379763],0,0,28,0,0,0,0,0,38,5,1,4,0,28,0,10,0,0,0,9
Nc1n[nH]c2cnc(-c3ccccc3)cc12 [SB-642124],0,0,0,50,0,51,9,7,1,68,22,27,58,100,0,25,0,39,0,38
CC(C)c1nc(-c2cccc(NS(=O)(=O)c3c(F)cccc3F)c2F)c(-c2ccnc(Nc3ccc(N4CCOCC4)nc3)n2)s1 [GSK2008607],100,48,85,0,76,10,71,19,51,85,100,86,77,91.2,99.1,22,0,63,100,99.6
CN1CCN(CCCNc2nccc(-c3c(-c4ccc(F)cc4)nn4cc(C(F)(F)F)ccc34)n2)CC1 [GW621581],97.6,3,10,0,0,4,0,8,0,0,10,72,44,16,9,2,0,24,0,0
Cl.NC(=O)c1cccc(Nc2nccc(Nc3ccc(Oc4c(Cl)cccc4Cl)c(Cl)c3)n2)c1 [GW659009],0,0,0,0,1,9,0,8,0,0,0,0,29,33,0,0,0,0,36,0
Cl.c1ccc(-c2ccc3c(Nc4ccc5[nH]ncc5c4)ccnc3c2)nc1 [GW440137],0,6,27,6,0,0,0,0,21,0,63,31,50,1,0,15,5,18,2,8
Cl.c1ccc(-c2ccc3c(Nc4ccc5[nH]ccc5c4)ccnc3c2)nc1 [GW440138],0,0,0,0,0,0,0,0,12,0,23,53,4,0,0,1,0,58,24,4
